Laboratory results taken from PubChem BioAssay (Tox21).
Records with an inconclusive call do not appear. Activity calls are given as the source filed them. The call rests on the fitted dose curve; in most records, active means well fitted activation curve with a large enough effect in the signal ratio in the repeat runs (not every such curve was filed as active); inconclusive means weak or mixed curves, or effect the other way; inactive means flat fitted curve, though single readings scatter; the % refers to the signal ratio.

Molecular target: Estrogen receptor beta (Homo sapiens) (UniProt Q92731)
Sequence (Q92731 whole entry, looked up): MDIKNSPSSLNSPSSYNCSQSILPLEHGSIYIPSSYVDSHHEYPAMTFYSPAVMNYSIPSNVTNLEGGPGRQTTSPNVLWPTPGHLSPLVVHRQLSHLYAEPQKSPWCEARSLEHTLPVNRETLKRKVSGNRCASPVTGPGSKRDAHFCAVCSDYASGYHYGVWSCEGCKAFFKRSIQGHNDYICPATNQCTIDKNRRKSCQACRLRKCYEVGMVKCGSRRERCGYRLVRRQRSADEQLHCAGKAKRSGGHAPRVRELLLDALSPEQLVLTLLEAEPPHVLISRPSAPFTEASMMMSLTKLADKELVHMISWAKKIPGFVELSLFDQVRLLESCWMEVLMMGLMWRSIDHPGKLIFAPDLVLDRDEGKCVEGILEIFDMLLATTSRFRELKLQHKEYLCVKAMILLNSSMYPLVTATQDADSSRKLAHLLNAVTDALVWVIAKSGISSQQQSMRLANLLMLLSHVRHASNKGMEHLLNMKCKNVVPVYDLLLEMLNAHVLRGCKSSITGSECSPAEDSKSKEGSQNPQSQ
Test: qHTS assay to identify small molecule agonists of the estrogen receptor beta (ER-beta) signaling pathway (AID 1259377)
Settings: ER-beta-UAS-bla HEK293T, beta-lactamase FRET ratio, 16 h; series mostly up to 92.4 µM
Summary of the method: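 Agonist mode cell assay in GripTite HEK293T cells expressing an ER-beta fusion that drives beta-lactamase from an Upstream Activator Sequence; 16 hr compound exposure at 37C, then 2 h LiveBLAzer B/G FRET substrate at room temperature, fluorescence read-out.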

| Compound | outcome |
| --- | --- |
| Cc1ccc(C)c(OCCCC(C)(C)C(=O)O)c1 | inactive |
| CC(O)CN(CCN(CC(C)O)CC(C)O)CC(C)O (stereo unspecified) | inactive |
| CCCCCCCCCCCCCCCC(=O)O | inactive |
| NC(=O)c1cnccn1 | inactive |
| Cc1ccccc1C(OCCN(C)C)c1ccccc1 (stereo unspecified) | inactive |
| c1ccc2[nH]ccc2c1 | inactive |
| CC(C)(Oc1ccc(C2CC2(Cl)Cl)cc1)C(=O)O (stereo unspecified) | inactive |
| COc1c2occc2cc2ccc(=O)oc12 | inactive |
| O=c1ccc2ccccc2o1 | inactive |
| CCC1(c2ccccc2)C(=O)NCNC1=O | inactive |
| CCCNC(=O)NS(=O)(=O)c1ccc(Cl)cc1 | inactive |
| O=c1cc[nH]c(=S)[nH]1 | inactive |
| NC(=O)c1ccccc1O | inactive |
| Cn1cc[nH]c1=S | inactive |
| COc1ccc2[nH]cc(CCNC(C)=O)c2c1 | inactive |
| CC(C)[C@@H]1CC[C@@H](C)C[C@H]1O | inactive |
| Nc1ccn([C@H]2CC[C@@H](CO)O2)c(=O)n1 | inactive |
| CC(=O)OCC(COC(C)=O)OC(C)=O | inactive |
| O=C(O)c1cc(N=Nc2ccc(S(=O)(=O)Nc3ccccn3)cc2)ccc1O | inactive |
| Cc1ccc(S(=O)(=O)NC(=O)NN2CCCCCC2)cc1 | inactive |
| O=C(O)c1cccc([N+](=O)[O-])c1 | inactive |
| CC(=O)NS(=O)(=O)c1ccc(N)cc1 | inactive |
| O=C(O)c1cccnc1 | inactive |
| CCCC(O)C(CC)CO (stereo unspecified) | inactive |
| O=C(O)/C=C\C(=O)O | inactive |
| CC(=O)Nc1nnc(S(N)(=O)=O)s1 | inactive |
